Measurements: PubChem BioAssay (NCI)
Compounds without any hit were thinned out: in the full panel of roughly 83,000, 20% have a hit.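 The endpoint reported here, percent growth, reads 100 for growth as untreated, 0 for no net growth and -100 for all cells dead.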 The source made the active and inactive calls. How the source made its calls: active means growth percent below 10; inactive means the rest.

Tests used:
Assay in all cases: NCI-60 one-dose screen, 48 h (100 = growth as untreated, 0 = no growth, -100 = all killed)
NCI-H23 lung = conditions: 10 µM unless noted
NCI-H226 lung = conditions: 10 µM unless noted
NCI-H322M lung = conditions: 10 µM unless noted
HOP-62 NSCLC = conditions: 10 µM unless noted
NCI-H460 lung = conditions: 10 µM unless noted
HOP-92 NSCLC = conditions: 10 µM unless noted
NCI-H522 lung = conditions: 10 µM unless noted
A549/ATCC NSCLC = conditions: 10 µM unless noted
786-0 renal = conditions: 10 µM unless noted
COLO 205 colon = conditions: 10 µM unless noted
DU-145 prostate = conditions: 10 µM unless noted
K-562 leukemia = conditions: 10 µM unless noted
MALME-3M melanoma = conditions: 10 µM unless noted
MDA-MB-231 breast = conditions: 10 µM unless noted
SF-268 CNS = conditions: 10 µM unless noted
SF-295 CNS = conditions: 10 µM unless noted
SF-539 CNS = conditions: 10 µM unless noted
UACC-257 melanoma = conditions: 10 µM
M14 melanoma = conditions: 10 µM unless noted

Measured: growth

O=c1[nH]c(-c2cn(-c3ccc(Cl)cc3)nn2)nc2ccccc12
inactive: NCI-H23 lung 77.6% | NCI-H226 lung 65.5% | NCI-H322M lung 52.4% | HOP-62 NSCLC 52.5% | NCI-H460 lung 74.7% | HOP-92 NSCLC 62.9% | NCI-H522 lung 67.8% | A549/ATCC NSCLC 61.2% | 786-0 renal 31.9% | COLO 205 colon 99.2% | DU-145 prostate 94.6% | K-562 leukemia 96.6% | MALME-3M melanoma 59% | MDA-MB-231 breast 74.9% | SF-268 CNS 77.9% | SF-295 CNS 83.6% | SF-539 CNS 48.2% | UACC-257 melanoma 77.9% | M14 melanoma 91.4%

CCCCCCCCCN1C(=O)/C(=c2\sc3n(c2=O)C2C(NN=3)N(CC)C(=O)N2CC)c2ccccc21 (configuration not stated)
inactive: NCI-H23 lung 10.1% | NCI-H226 lung 89.6% | NCI-H322M lung 77% | HOP-62 NSCLC 45.1% | NCI-H460 lung 46.1% | HOP-92 NSCLC 44.5% | NCI-H522 lung 26.8% | A549/ATCC NSCLC 56% | 786-0 renal 78.4% | COLO 205 colon 93.3% | DU-145 prostate 69.8% | K-562 leukemia 21.3% | MALME-3M melanoma 50.7% | MDA-MB-231 breast 63.9% | SF-268 CNS 50.9% | SF-295 CNS 61% | M14 melanoma 90.8%
active: SF-539 CNS 8.03%

CCN1C(=S)N(CC)C2Nn3c(s/c(=C4\C(=O)N(C)c5ccccc54)c3=O)=NC21 (configuration not stated)
inactive: NCI-H23 lung 44.9% | NCI-H226 lung 88.6% | NCI-H322M lung 73.1% | HOP-62 NSCLC 52.3% | NCI-H460 lung 29% | HOP-92 NSCLC 76.1% | NCI-H522 lung 32.3% | A549/ATCC NSCLC 50.3% | 786-0 renal 56.2% | COLO 205 colon 30.8% | DU-145 prostate 34.6% | K-562 leukemia 12.8% | MALME-3M melanoma 51% | MDA-MB-231 breast 42.1% | SF-268 CNS 53.5% | SF-295 CNS 47.4% | M14 melanoma 70.2%
active: SF-539 CNS 6.07%

Cc1oc2nc[nH]c(=O)c2c1C(=O)/C=C/c1ccc(Cl)cc1
inactive: NCI-H23 lung 39.7% | NCI-H226 lung 94% | NCI-H322M lung 45.2% | NCI-H460 lung 21% | NCI-H522 lung 17.5% | A549/ATCC NSCLC 31.7% | 786-0 renal 29.7% | COLO 205 colon 70.8% | MALME-3M melanoma 71% | MDA-MB-231 breast 22.3% | SF-268 CNS 50.1% | SF-295 CNS 77% | SF-539 CNS 14.5% | M14 melanoma 82.3%
active: HOP-62 NSCLC 6.15% | HOP-92 NSCLC -4.23% | DU-145 prostate 6.76% | K-562 leukemia -63.2%

O=C1CCCCC=C1C[N+](=O)[O-]
active: NCI-H522 lung -12.3%
inactive: NCI-H23 lung 91.5% | NCI-H226 lung 86.3% | NCI-H322M lung 105% | HOP-62 NSCLC 107% | NCI-H460 lung 102% | HOP-92 NSCLC 90% | A549/ATCC NSCLC 121% | 786-0 renal 102% | COLO 205 colon 43% | DU-145 prostate 106% | K-562 leukemia 27.8% | MALME-3M melanoma 73.2% | MDA-MB-231 breast 107% | SF-268 CNS 94.2% | SF-295 CNS 97.7% | SF-539 CNS 101% | M14 melanoma 91.3%

COc1cc(OC)cc(-c2n[nH]nc2-c2ccc3c(c2)OCO3)c1
inactive: NCI-H23 lung 30.1% | NCI-H226 lung 92.1% | NCI-H322M lung 55.5% | HOP-62 NSCLC 30.3% | NCI-H460 lung 12% | HOP-92 NSCLC 57% | A549/ATCC NSCLC 28.9% | 786-0 renal 40% | DU-145 prostate 25.1% | K-562 leukemia 16.7% | MALME-3M melanoma 67.7% | MDA-MB-231 breast 18.9% | SF-268 CNS 52% | UACC-257 melanoma 71.4% | M14 melanoma 14.5%
active: NCI-H522 lung -41.5% | COLO 205 colon -61.2% | SF-295 CNS 1.21% | SF-539 CNS -31%

c1ccc(CCn2nnc3c(Nc4ccc(N5CCOCC5)cc4)ncnc32)cc1
inactive: NCI-H23 lung 102% | NCI-H226 lung 90.2% | NCI-H322M lung 106% | HOP-62 NSCLC 91.1% | NCI-H460 lung 89% | NCI-H522 lung 80.2% | A549/ATCC NSCLC 74.1% | 786-0 renal 87.1% | COLO 205 colon 90.1% | DU-145 prostate 105% | K-562 leukemia 27.1% | MALME-3M melanoma 69.2% | MDA-MB-231 breast 78.4% | SF-268 CNS 107% | SF-295 CNS 94.1% | SF-539 CNS 82.2% | UACC-257 melanoma 68.6% | M14 melanoma 44%
active: HOP-92 NSCLC -2.53%

Cc1cc(Nc2nc(C(=O)Nc3ccccc3)nc3ccccc23)n[nH]1
inactive: NCI-H23 lung 77.5% | NCI-H226 lung 67.1% | NCI-H322M lung 56.5% | HOP-62 NSCLC 60% | NCI-H460 lung 37.6% | HOP-92 NSCLC 51.2% | NCI-H522 lung 59% | A549/ATCC NSCLC 62.4% | 786-0 renal 56.2% | COLO 205 colon 76% | DU-145 prostate 66.2% | K-562 leukemia 48.7% | MALME-3M melanoma 61.5% | MDA-MB-231 breast 85.4% | SF-268 CNS 71% | SF-295 CNS 53.9% | SF-539 CNS 78.7% | UACC-257 melanoma 83% | M14 melanoma 50.9%

COc1cccc(-n2cc(-c3nc(Cl)c4ccccc4n3)nn2)c1
inactive: NCI-H23 lung 100% | NCI-H226 lung 111% | NCI-H322M lung 102% | HOP-62 NSCLC 125% | NCI-H460 lung 107% | HOP-92 NSCLC 101% | NCI-H522 lung 83.2% | A549/ATCC NSCLC 92.7% | 786-0 renal 97.8% | COLO 205 colon 98.8% | DU-145 prostate 107% | K-562 leukemia 97.9% | MALME-3M melanoma 104% | MDA-MB-231 breast 107% | SF-268 CNS 105% | SF-295 CNS 93.2% | SF-539 CNS 108% | UACC-257 melanoma 110% | M14 melanoma 106%
